Reference: PubChem BioAssay AID493012 (Sanford-Burnham Center for Chemical Genomics, 2011)
The whole screen tested about 330,000 compounds, of which about 930 (0.28%) were called active. This is one part of a sample in which actives are shown more often than they occur. A number with no mark means an inactive call.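 The calls were made as follows: active = inhibition of at least 40% at 20 µM, with no more than 30% in the related APOBEC3A deaminase screen; inactive = the rest.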

molecular target: DNA dC->dU-editing enzyme APOBEC-3G (Homo sapiens) (UniProt Q9HC16); test: APOBEC3G DNA deaminase inhibitors, primary screen, biochemical, fluorescence, single-stranded DNA substrate, uHTS (AID 493012); details: recombinant A3G, ssDNA deamination FAM/TAMRA fluorescence; at 20 µM; stronger effect = higher value;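 also: plate controls were DMSO wells with A3G for no effect and wells lacking A3G enzyme for full effect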
Sequence (Q9HC16 whole entry, looked up): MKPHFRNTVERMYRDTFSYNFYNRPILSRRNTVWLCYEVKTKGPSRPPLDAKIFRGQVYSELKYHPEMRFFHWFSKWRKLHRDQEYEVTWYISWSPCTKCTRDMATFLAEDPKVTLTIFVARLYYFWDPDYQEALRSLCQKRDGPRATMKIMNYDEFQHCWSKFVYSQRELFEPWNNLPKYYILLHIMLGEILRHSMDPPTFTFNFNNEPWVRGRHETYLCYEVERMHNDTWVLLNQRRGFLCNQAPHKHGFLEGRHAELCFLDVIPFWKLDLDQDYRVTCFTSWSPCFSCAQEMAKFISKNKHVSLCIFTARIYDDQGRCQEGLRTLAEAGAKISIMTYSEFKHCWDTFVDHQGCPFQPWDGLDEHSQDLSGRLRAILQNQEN

Row | SMILES | inhibition
1 | CCN1CCN(Cc2cc(OC)c3c(c2)OCO3)CC1 | -5.01%
2 | CCCC[N+]1(C)C2CC(OC(=O)C(CO)c3ccccc3)CC1C1OC12 (stereo not given) | -0.137%
3 | Cc1cccc(-n2c(O)c(/C=N/N3CCOCC3)c(=O)[nH]c2=S)c1 | -9.2%
4 | Cn1c(O)c(C=NCCN2CCNCC2)c(=O)n(C)c1=O | -1.92%
5 | COC(=O)N(c1ccc(OC)cc1)P1(=S)OCCC(C)O1 (stereo not given) | 69.7% (active)
